Screens as filed in PubChem BioAssay.
CtBP-E1A blk = inhibitors of CtBP/E1A interaction; AlphaScreen GST-E1A/His-CtBP binding, 1536-well; hits give low values; activity change, % (concentration not given with the values); 340,000 compounds, 0.49% hits; AID 651724; in the data active means activity change below about -65%; inconclusive means mostly about -30% to -63%
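Homogeneous bead-based format: GST-tagged E1A captured on glutathione donor beads, His-tagged CtBP on nickel acceptor beads; compounds precede bead addition by 2 h at 37 °C.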
Six1-Eya2 inh = Six1/Eya2 interaction inhibition. AlphaScreen GST-Six1/His-Eya2 binding, biochemical; hits give low values. activity change, % (concentration not given with the values). 360,000 compounds, 0.56% hits. AID 651725; in the data active means activity change below about -65%; inconclusive means mostly about -30% to -63%
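Homogeneous AlphaScreen proximity assay pairing GST-Six1 with His-tagged Eya2 (added as 5X mix: 250 nM and 500 nM) in 50 mM Tris pH 8.0, 300 mM NaCl, 1 mM TCEP. Glutathione donor and nickel acceptor beads; 1 h, 37 °C, dark.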
Gal4-VP16 FLuc = Gal4-VP16 reporter inhibition counter-screen. Potency, µM (highest dose often 53.6 µM), usual class: inhibitors. 310,000 compounds, 3.5% hits. Drosophila S2 Gal4-VP16 UAS-luciferase, luminescence, 20 h;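 further: Gal4-VP16 expression switched on by copper sulfate through the metallothionein promoter; nearly all actives have a fitted effect of over 50% in size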
p53 reactivator = re-activators of mutant p53. Potency, µM (titrated, usually from 92.2 µM), hits mostly activators. H1299 p53-A138V BP100-luciferase reporter, luminescence, 24 h. 320,000 compounds, 0.063% hits. AID 504706; further: nearly all actives have a fitted effect of over 45% in size
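H1299 (p53-null), stable ts p53-A138V + BP100-Luc; 1000 cells/well, Opti-MEM/10% FBS; cpd 4 pt, 1:5; 24 h, 37 deg C, 5% CO2; detection reagent 10 min RT; luminescence.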
RORgamma inh = inhibitors of mouse ROR gamma transcriptional activity. Drosophila S2 Gal4-RORgamma UAS-luciferase reporter, 20 h. 310,000 compounds, 5.4% hits. Potency, µM (series often up to 53.6 µM), most hits filed as inhibitors. P51450; further: nearly all actives have a fitted effect of over 60% in size
Target sequence (P51450 whole entry, looked up, the tested form may be a part): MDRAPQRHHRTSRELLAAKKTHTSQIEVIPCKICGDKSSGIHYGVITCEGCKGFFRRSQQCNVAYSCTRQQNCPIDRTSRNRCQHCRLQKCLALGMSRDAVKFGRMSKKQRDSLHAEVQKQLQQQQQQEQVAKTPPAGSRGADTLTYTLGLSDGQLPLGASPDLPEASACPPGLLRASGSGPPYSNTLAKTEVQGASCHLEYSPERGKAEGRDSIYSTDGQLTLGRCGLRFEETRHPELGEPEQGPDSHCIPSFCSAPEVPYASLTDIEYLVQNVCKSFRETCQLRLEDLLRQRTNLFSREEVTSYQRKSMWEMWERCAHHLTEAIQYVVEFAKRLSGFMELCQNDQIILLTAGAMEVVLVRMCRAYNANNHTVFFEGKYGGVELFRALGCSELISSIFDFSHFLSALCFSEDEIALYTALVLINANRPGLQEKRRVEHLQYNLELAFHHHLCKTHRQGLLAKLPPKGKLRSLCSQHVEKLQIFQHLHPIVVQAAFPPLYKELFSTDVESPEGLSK
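Stable Schneider cell line, Gal4 DNA-binding domain fused to ROR gamma, UAS-luciferase. Cmpd 1 hr RT → CuSO4 700 uM final → 20 hr RT → luciferase reagent 10 min → luminescence.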
Large screens that a line does not name were inactive. Only some compounds are listed: those with a hit (about 5.4% of all), similar ones and a draw of the others. Unless noted, the call rests on the fitted dose curve; in most records, active means well fitted curve in the direction sought with a large enough effect; inconclusive means small, poorly fitted or top-dose-only effect, or another doubt; inactive means no such curve, though single readings can be large; an effect the other way counts as inactive or inconclusive.

Cc1cc(N/N=C/c2cccc(Cl)c2)nc(NCc2ccccc2)n1	Gal4-VP16 FLuc inconclusive, RORgamma inh inconclusive
COc1ccccc1/C=N/NC(=S)Nc1cccnc1	Gal4-VP16 FLuc inconclusive, RORgamma inh 0.708µM
Cc1c(/C=N\NC(=O)c2csc3ccccc23)cnn1C	RORgamma inh inconclusive
O=C(O)CC(C(=O)O)N1C(=O)/C(=C/c2ccc(-c3nc4ccccc4s3)o2)SC1=S (configuration not stated)	CtBP-E1A blk inconclusive, Six1-Eya2 inh -77
Cc1ccc2oc(/N=C(\N)NC(=O)C(C)(C)C)nc2c1	Gal4-VP16 FLuc 0.45µM, RORgamma inh 0.05µM
O=S(=O)(c1ccc(NC(=S)NC23CC4CC(CC(C4)C2)C3)cc1)N1CCCCC1	none (no result: Gal4-VP16 FLuc, p53 reactivator, RORgamma inh)
O=C1CC(N2CCOCC2)C(=O)N1Cc1ccc(N2CCCC2=O)cc1 (configuration not stated)	none
C(=C\c1nc(-c2cccnc2)no1)/c1ccccc1	Gal4-VP16 FLuc inconclusive, RORgamma inh 4.5µM
NC1=NN=C(N2N=C(c3ccco3)CC2(O)C(F)(F)F)n2ncnc2C1 (configuration not stated)	Six1-Eya2 inh -71
CCOC(=O)c1cnc2c(OC)cccc2c1Nc1ccc2c(c1)OCCO2	Gal4-VP16 FLuc 18µM, RORgamma inh 16µM
COCCCn1c(N)c(-c2nc3ccccc3n2C)c2nc3ccccc3nc21	CtBP-E1A blk inconclusive, Six1-Eya2 inh inconclusive, Gal4-VP16 FLuc 7.1µM, RORgamma inh 4µM
CN1CCN(S(=O)(=O)c2ccc(NC(=O)c3ccccc3Cl)cc2)CC1	none
COC(=O)N/N=C/c1cc(Br)ccc1O	Gal4-VP16 FLuc inconclusive, RORgamma inh 7.1µM
COc1ccc(CN(C)C(C)C(=O)Nc2ccc(S(=O)(=O)N3CCCCC3)cc2)c(OC)c1 (configuration not stated)	none (no result: Gal4-VP16 FLuc, RORgamma inh)
COc1ccc(-n2cnc3cc(NCc4cccs4)ccc32)cc1	CtBP-E1A blk inconclusive, p53 reactivator inconclusive, RORgamma inh 14µM
CC(=O)Cn1nnc2sc(-c3ccccc3)cc2c1=O	none
CCNC(=S)NNC(=O)c1csc(C)c1	Gal4-VP16 FLuc inconclusive, RORgamma inh 13µM
C/C(CC(=O)Nc1ccc(C)c(Cl)c1)=N\NC(=O)c1ccncc1	RORgamma inh inconclusive
CCCOc1ccc(NC(=O)C2CC(=O)N/C(=N/N=C(C)/C=C/c3ccc(N(C)C)cc3)S2)cc1 (configuration not stated)	Six1-Eya2 inh inconclusive, Gal4-VP16 FLuc 3.2µM, p53 reactivator inconclusive, RORgamma inh 2.8µM
COc1ccc(-n2ncc3c(N4CCC(C)CC4)ncnc32)cc1	Gal4-VP16 FLuc inconclusive, RORgamma inh 8.9µM
COC(=O)C(CN)c1c[nH]c2ccc(OC)cc12 (configuration not stated)	none (no result: CtBP-E1A blk, Six1-Eya2 inh, p53 reactivator)
CCC(O)CNc1nc(SC)nc2sc3c(c12)CCN(C)C3 (configuration not stated)	none (no result: p53 reactivator)
Cc1cc(N2CCOCC2)nc(NCc2ccccc2)n1	Gal4-VP16 FLuc inconclusive
CCOc1cc(/C=N/NC(=O)CCc2n[nH]c(=O)[nH]c2=O)ccc1O	none
COc1ccc(C2CC3(CC(C)(C)NC(=O)N3)Oc3cc(O)ccc32)cc1 (configuration not stated)	RORgamma inh inconclusive
CSc1ccc(-c2nc(CSCC(=O)N3CCOCC3)c(C)o2)cc1	p53 reactivator inconclusive
S=c1[nH]nc(C2CCCCC2)n1/N=C/c1c(Cl)cccc1Cl	Gal4-VP16 FLuc inconclusive, RORgamma inh inconclusive
COc1ccc(Cc2nnc(NC(=O)c3ccccc3Cl)s2)cc1OC	none (no result: p53 reactivator)
CCCc1nnc(NC(=O)CCC(=O)N2CCN(Cc3cc(Cl)ccc3OC)CC2)s1	none
O=C(c1cccc(F)c1)N1CCC2(CCCN(c3ccc(-c4ccccc4)cc3)C2)CC1	none (no result: CtBP-E1A blk, Six1-Eya2 inh, p53 reactivator)
c1nc(N2CCN(Cc3ccc4c(c3)OCO4)CC2)c2[nH]cnc2n1	none
COC(=O)c1ccc(COc2ccc(Cl)cc2)o1	none (no result: CtBP-E1A blk)
C=CCC[C@H](Cc1ccc(F)cc1)C(=O)OC[C@@H](Cc1c[nH]c2ccccc12)NC(=O)[C@@H](CC=C)CC(=O)N(CCO)Cc1ccccc1	none (no result: CtBP-E1A blk, Gal4-VP16 FLuc, RORgamma inh)
COc1ccccc1C(=O)NNC(=O)C1CCCO1 (configuration not stated)	RORgamma inh 11µM
COc1ccccc1C(=O)NCCC(=O)Nc1cccnc1	none
Cc1cc(/C=C2\SC(=S)N(C)C2=O)c(C)n1-c1ccc(O)cc1	Gal4-VP16 FLuc 0.63µM, RORgamma inh inconclusive
CCC(Oc1ccccc1C)C(=O)N1CCCN(C)CC1 (configuration not stated)	none (no result: Gal4-VP16 FLuc, p53 reactivator, RORgamma inh)
CCC(=O)Nc1cccc2cccnc12	none (no result: CtBP-E1A blk)
COC(=O)N/N=C/c1cn(CCOc2ccccc2OC)c2ccccc12	none
Fc1cccc(-c2ncc(-c3ccccc3)o2)c1	none (no result: Gal4-VP16 FLuc, p53 reactivator, RORgamma inh)
Cc1ccc(-c2nn(-c3cccc(F)c3)cc2CNCc2cccnc2)o1	none
CCc1nnc(NC(=O)CSc2nccn2-c2cc(C)cc(C)c2)s1	Gal4-VP16 FLuc inconclusive, RORgamma inh 18µM
Oc1ccc(Br)cc1-c1cc(-c2ccco2)[nH]n1	Gal4-VP16 FLuc 16µM, RORgamma inh 13µM
Cc1cc(O)ccc1Nc1nc(-c2sc(N)nc2C)cs1	CtBP-E1A blk -67, Six1-Eya2 inh inconclusive, p53 reactivator inconclusive
CCc1ccc(-c2cc(C(=O)N/N=C/c3c[nH]c4ccccc34)[nH]n2)cc1	Gal4-VP16 FLuc 13µM, RORgamma inh 11µM
NC(=S)N/N=C1/CCSc2ccc3ccccc3c21	Gal4-VP16 FLuc 3.2µM, RORgamma inh 0.63µM (no result: CtBP-E1A blk)
O=C1CC(Sc2nnnn2C2CCCCC2)C(=O)N1c1ccccc1 (configuration not stated)	Gal4-VP16 FLuc 5µM, RORgamma inh inconclusive
N#Cc1c(NCc2ccccc2)ccnc1NCc1cccnc1	Gal4-VP16 FLuc 10µM, RORgamma inh inconclusive
COc1cccc(CNS(=O)(=O)c2ccc3c(c2)CC(C)N3C(=O)C2CC2)c1 (configuration not stated)	Gal4-VP16 FLuc inconclusive
O=C(Nc1nnc(-c2cccnc2)o1)c1cccc([N+](=O)[O-])c1	Gal4-VP16 FLuc 1.12µM, RORgamma inh 0.794µM (no result: CtBP-E1A blk, Six1-Eya2 inh)
Cc1cccnc1NC(=S)NCc1ccco1	Gal4-VP16 FLuc inconclusive, RORgamma inh 2µM
CCN1C(=O)/C(=C2\SC(=S)N(NC(=O)c3ccccc3O)C2=O)c2ccccc21	CtBP-E1A blk -97, Six1-Eya2 inh -90
CC1=C[C@@H](C)[C@@H](c2ccccc2)OC1=O	none (no result: p53 reactivator)
CC(C)(C)c1ccc(C(=O)NC(=S)NCc2ccco2)cc1	Gal4-VP16 FLuc 7.94µM, RORgamma inh 6.31µM
Cc1ccc(/C=N/n2c(-c3cccc(Cl)c3)n[nH]c2=S)o1	Gal4-VP16 FLuc inconclusive, RORgamma inh 5µM
COc1ccc2oc(=N)c(C(=O)Nc3cccc(C)c3C)cc2c1	RORgamma inh 3.2µM
